In all, about 50,000 compounds went through this assay and about 800 (1.6%) showed an effect of 50% or more. For the sample, strong results were picked, then their nearest neighbours and some compounds at random.
target: Bcl-2-like protein 10 (Homo sapiens) (UniProt Q9HD36); experiment: Phenotype converters, Bcl-B/TR3 peptide binding displacement, primary biochemical FP (AID 1240); conditions: GST-Bcl-B / FITC-TR3 peptide fluorescence polarization; stronger effect = higher value; compound at 3.75 mg/L;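 note: 0% = Bcl-B with tracer peptide and DMSO and 100% = tracer peptide lacking Bcl-B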
Sequence (Q9HD36 whole entry, looked up): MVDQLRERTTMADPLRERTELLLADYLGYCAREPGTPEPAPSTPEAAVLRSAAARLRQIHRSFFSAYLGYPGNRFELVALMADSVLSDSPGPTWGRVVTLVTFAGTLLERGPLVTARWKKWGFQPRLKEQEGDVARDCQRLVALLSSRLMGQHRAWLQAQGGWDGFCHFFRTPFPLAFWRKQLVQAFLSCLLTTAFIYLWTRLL

SMILES	displacement [%]
CC(C)(C)NC(=O)c1ccccc1N(Cc1ccccc1)S(=O)(=O)c1ccccc1	-1.7
CC(=O)N/C(=C\c1ccc(F)cc1)C(=O)NC(C(=O)O)C(C)C (stereo not drawn)	81.8
O=c1/c(=C\c2ccc(OS(=O)(=O)c3cccc([N+](=O)[O-])c3)cc2)sc2nc3ccccc3n12	-6.5
CCN(CC)c1ccc(/C=C2/SC(NC(C)=O)=NC2=O)cc1	61.1
CCOc1cc(/C=C2/SC(=S)N(C)C2=O)ccc1OS(=O)(=O)c1ccc(C)cc1	-1.9
O=C1/C(=C/c2ccc(O)cc2)SC(=S)N1Cc1ccco1	-13.3
Cn1c(=O)c(-c2ccccc2N)nc2cc3ccccc3cc21	33.6
COc1ccc(C2=C/C(=C/c3ccccc3OC)C(=O)O2)cc1	85.1
CCc1ccc(NC(=O)C2CC(=O)N=C(N)S2)cc1 (stereo not drawn)	-2.4
O=C(CSCC(=O)Nc1ccccc1)NCc1ccco1	-20.8
Cc1ccc(-c2csc(N)c2C(=O)OC(C)C)cc1	-1.9
COc1ccc(Br)cc1C(=O)Nc1ccc2oc(-c3ccccc3)nc2c1	-2.9
O=C1NC(=Nc2ccc(Cl)cc2)SC1Cc1cccc([N+](=O)[O-])c1 (stereo not drawn)	-4.7
CCOC(=O)C1=C(O)/C(=C/c2cc(OC)c(OC)c(OC)c2)SC1=Nc1ccc(C)cc1	-5.5
N#C/C(=C\c1ccc(-c2cccc(Cl)c2)o1)c1ccccc1	-6.4
O=C(Nc1ccc(Cl)c(Cl)c1)c1ccc([N+](=O)[O-])o1	-8
Cc1[nH]c2ccccc2c1/C=C/c1nc2ccccc2c(=O)n1C	186
O=C1c2cccc3c(N4CCNCC4)ccc(c23)C(=O)N1c1ccc(Cl)cc1	101
COc1ccc(C(=O)/C=C/c2ccc(-c3ccc([N+](=O)[O-])cc3)o2)cc1	133
COC(=O)c1ccc(C(=O)OC)c(NC(=O)/C=C/c2ccco2)c1	63.5
O=C(NCc1cccnc1)C(=O)N1CCCCC1	-1.4
CCOC(=O)C1=C(C)N=c2s/c(=C\c3cc4c(cc3Cl)OCO4)c(=O)n2C1c1cccs1 (stereo not drawn)	-8.9
O=c1c2c(nc3cc(-c4cccs4)[nH]n13)CCS2	75.8

SMILES	displacement [%]
Cc1ccc2nsnc2c1NC(=O)c1ccc(-c2ccc([N+](=O)[O-])cc2)o1	16.6
COc1ccc2c(Cl)c(C(=O)N/N=C/c3ccccn3)sc2c1	7.8
O=C(/C=C/c1ccco1)Nc1ccc(-c2nc3ncccc3o2)cc1	-8.2
Cc1ccc(-c2cc3nc4c(c(=O)n3[nH]2)SCC4)cc1	-4.6
COc1ccc(-c2nn(-c3ccccc3)cc2C=O)cc1[N+](=O)[O-]	-1.7
Cc1oc2c(CN3CCCC3)c(O)ccc2c(=O)c1-c1nc2ccccc2s1	12.7
CCOc1ccc(/C=C2\SC(=S)N(CCC(=O)N3CCN(C)CC3)C2=O)cc1	1.2
COc1ccc(C(=O)NC(=S)NCc2ccco2)cc1	9.4
Cc1ccc(N2C(=O)/C(=C/c3cc(C)n(C)c3C)C(=O)NC2=S)cc1	97
O=C(Nc1cccc(-c2nc3cc(Cl)ccc3o2)c1)c1cccc([N+](=O)[O-])c1	-3.3
Cc1ccsc1/C=C1\SC(N2CCN(C)CC2)=NC1=O	3
Cc1cc(C(=O)N/N=C/c2ccc(Br)c([N+](=O)[O-])c2)n[nH]1	5.2
O=C(COc1ccc(Cl)cc1Br)NNC(=O)c1ccncc1	-4.5
N#C/C(=C\c1ccc(-c2cccc(Cl)c2)o1)c1ccc(Cl)cc1	-3.8
CCOc1ccc(/C=C2\SC(=S)N(CCC(=O)N3CCOCC3)C2=O)cc1	100
Oc1ccc(Br)cc1CN1CCN(Cc2c[nH]c3ccccc23)CC1	-2.7
S=C1NCCOCCOCCOCCNC(=S)N2CCOCCOCCN1CCOCC2	14.7
N#CC(C#N)=Cc1cn(CC(=O)Nc2ccccc2)c2ccccc12	-17.6
Cc1ccc(-c2[nH]n3c(=O)c4c(nc3c2C)CCCC4)cc1	-2.2
COc1ccccc1NC(=O)c1ccc(Oc2ccc(C(=O)Nc3ccccc3OC)cc2)cc1	-1.8
COc1ccc(CCNC(=O)C2CN(S(=O)(=O)c3ccccc3)CCN2S(=O)(=O)c2ccccc2)cc1OC (stereo not drawn)	-2.8
Cc1ccc(S(=O)(=O)NCCSCc2ccccc2Cl)cc1[N+](=O)[O-]	-8.5
Cc1onc(-c2ccccc2Cl)c1C(=O)Nc1sc(C)c(C)c1C(=O)OC(C)C	-6.3

SMILES	displacement [%]
C=CCOc1c(Br)cc(/C=C2/N=C(c3ccccc3)OC2=O)cc1OC	-4.9
COc1ccc(/C=C2\NC(=S)N(c3ccccc3)C2=O)cc1OC	41.7
Cc1ccc([N+](=O)[O-])cc1-c1ccc(/C=C(\C#N)c2nc3ccccc3[nH]2)o1	-0.7
O=C(CC1S/C(=N\N=C\c2ccccc2)NC1=O)Nc1ccc(C(=O)O)cc1 (stereo not drawn)	69.5
CC1=C(C(=O)Nc2ccc(Br)cc2)C(c2ccccc2Br)NC(=S)N1 (stereo not drawn)	-7
O=C(Nc1sc2c(c1C(=O)Nc1ccccn1)CCCCC2)c1ccccc1	95
O=C(O)c1ccc(Cl)c(S(=O)(=O)N2CCCC2)c1	5.8
O=C1NC(=Nc2cccc(O)c2)S/C1=C\c1cccc(O)c1	1.9
COc1ccc(C=C2C(=O)N(c3ccc(C)cc3)C(=S)N(c3ccc(C)cc3)C2=O)cc1C(=O)O	15
CCOC(=O)/C(C#N)=C\c1ccc(F)cc1	2.3
CCc1c(C)nc(N)nc1N1CCCC1	13.1
CC(=O)C1=C(O)C(=O)N(C)C1c1ccccc1[N+](=O)[O-] (stereo not drawn)	2.8
COc1ccccc1-n1cnc2cc(NC(C)=O)ccc21	14.7
O=c1c2ccccc2nc(/C=C/c2c[nH]c3ccccc23)n1-c1ccc([N+](=O)[O-])cc1	-62.9
O=C(N/N=C/c1ccccc1)c1cc(Br)ccc1O	7.4
CCCCOc1ccc2c3c(cccc13)C(=O)c1ccccc1-2	176
CCc1cc(=O)oc2cc(OC(C)=O)ccc12	12.3
CC(=O)NC1=NC(=O)/C(=C\c2ccc(Cl)cc2)S1	133
CCCCCCCNc1ccc(NC(=O)c2ccccc2)c2c1C(=O)c1ccccc1C2=O	1.5
Cc1cc(/C=C2/NC(=O)NC2=O)c(C)n1-c1ccc(N2CCOCC2)cc1	-5.1
Cc1cc(C)c2oc(-c3ccc(NC(=O)c4cccc([N+](=O)[O-])c4C)cc3)nc2c1	-3.8
C=CCN1C(=O)/C(=C\c2cccc(OCc3cccc4ccccc34)c2)SC1=S	15.9
O=C1c2ccc(Oc3ccc([N+](=O)[O-])cc3)cc2C(=O)N1c1cccc(-c2nc3ccccc3o2)c1	-3.8

SMILES	displacement [%]
COCCOC(=O)c1c(C)oc2c1cc(NS(=O)(=O)c1ccc(F)cc1)c1ccccc12	18
COc1ccc2c(c1)C1C=CCC1C(c1ccc([N+](=O)[O-])cc1)N2 (stereo not drawn)	-0.8
CCOC(=O)C1=C(O)/C(=C/c2ccc(Cl)cc2)SC1=Nc1cccc2ccccc12	-11.7
COc1ccc(/C=C2\C=C(c3ccc(Cl)cc3)OC2=O)cc1OC	147
Cc1cc(C=C2C(=O)NC(=S)NC2=O)c(C)n1-c1ccc(Br)cc1	21
COc1cc(/C=C2\C=C(c3ccc(Cl)cc3)OC2=O)cc(Br)c1OC	-9.5
O=C(Cc1ccc(Cl)cc1)Nc1ccc(Cl)cn1	8.8
COc1cccc(C(=O)N2N=C(c3cccnc3)CC2(O)C(F)(F)F)c1 (stereo not drawn)	-2.9
CCc1cc(C)cc(OCCn2cc(/C=C3/SC(=S)NC3=O)c3ccccc32)c1	78.8
c1ccc2nc(NCc3ccncc3)ccc2c1	-8.8
COCCCNC(=O)/C(=C/c1ccc(-c2ccc(Br)cc2)o1)NC(=O)c1ccccc1	-6.6
CCc1ccc(NC(=O)C(=O)NCCCO)cc1	5
O=C1CC(c2ccccc2)CC2=C1C(c1ccc(F)cc1)Nc1ccccc1N2 (stereo not drawn)	2.3
COc1ccccc1-c1coc2cc(OC(=O)c3cccc(Cl)c3)ccc2c1=O	6.5
Nc1nnc(SCC(=O)N2c3ccccc3Sc3ccccc32)s1	-2
N#C/C(=C/c1ccc(-c2ccc3c(c2)C(=O)NC3=O)o1)C(N)=O	140
COC(=O)c1cccc(S(=O)(=O)N2CCOCC2)c1	-16
COC(=O)c1sccc1NC(=O)c1cc(-c2cccs2)nc2ccccc12	60.4
COc1cccc(N2C(=O)NC(=O)/C(=C/C=C/c3ccco3)C2=O)c1	-47.4
CCCC(=O)Nc1ccc2nn(-c3ccc(F)cc3)nc2c1	0.6
Cc1ccc(/C(O)=C2\C(=O)C(=O)N(c3nncs3)C2c2cccc(Br)c2)cc1 (stereo not drawn)	18.7
COc1cccc(C(=O)Nc2ccc(-c3nc4ccccc4o3)c(O)c2)c1	-23.2
Cc1ccc2nc(SCc3ccc([N+](=O)[O-])cc3)nc(C)c2c1	-7.5

SMILES	displacement [%]
O=C(/C=C/c1ccc(-c2ccccc2[N+](=O)[O-])o1)c1cc2ccccc2o1	44.1
O=C(c1cccc(F)c1)N1CCN(c2ccccc2)CC1	-5.4
O=c1/c(=C\c2ccccc2OCc2cccc3ccccc23)sc2nc3ccccc3n12	104
CCn1c2ccccc2c2cc(NC(=O)Cc3ccc(OC)c(OC)c3)ccc21	-5.2
Cc1ccc(S(=O)(=O)N2CCN(C(=O)COc3ccc(Cl)cc3)CC2)cc1	-15.1
Fc1ccccc1-c1nc(-c2ccc(Br)cc2)no1	4.3
O=c1c2ccccc2nc(SCc2ccccc2)n1Cc1ccccc1	-0.7
CC(=O)Nc1ccc(S(=O)(=O)Nc2cccc(C)c2C)cc1	12.9
Cn1c(=O)cc(-c2ccccc2)c2ccccc21	7.4
CCn1cc(C(=O)NN)c(=O)c2cc(F)c(N3CCCCC3)cc21	17.4
CN(c1ccccc1C(=O)O)C1SC(=O)N(c2ccccc2)C1=O (stereo not drawn)	138
O=C(CSc1nc2ccccc2s1)Nc1ccccc1	7.4
COc1cc(C)nc(Nc2nc(C)c3cc(C)ccc3n2)n1	107
COC(=O)c1sc2nc(-c3ccccc3)nc(N3CCOCC3)c2c1C	47.3
CCOc1cc(/C=C2/SC(=S)N(C)C2=O)ccc1OC(=O)c1ccc(C)cc1	62.3
Nc1ccc2nn(-c3ccc([N+](=O)[O-])cc3)nc2c1	-8.4
CCOC(=O)c1ccc(N2C(=O)NC(=O)/C(=C/c3ccc(OC)c(OC)c3)C2=O)cc1	-4.2
C/C(=N\NC(=O)c1ccncc1)c1ccco1	-4.8
CC(=O)Oc1ccc2c(c1)oc(=O)c1c3cc(OC(C)=O)c(OC(C)=O)cc3oc21	12.7
COC(=O)C1=C(C)N(Cc2ccccc2)C(=O)/C1=C\c1cccc([N+](=O)[O-])c1	2.4
O=C(CC(c1ccccc1)c1ccccc1)Nc1ccccc1Br	-11.6

From PubChem BioAssay AID1240 (Sanford-Burnham Center for Chemical Genomics, 2008)
